CHX counter – counter-screen hit for Shiga toxin inhibitors, cycloheximide | 12% of 300,000 active | AID 2314 | cell reporter, cycloheximide protein synthesis inhibition counterscreen | max response, %; in the data active = max response mostly above about 13%, no sharp cut-off; inactive = mostly below about 14%; note: read at 38.3 µM for the half of the compounds with a filed dose
AMA1-RON2 inh – disrupts binding of P. falciparum AMA1 to RON2. AlphaScreen AMA1-biotinylated RON2 peptide binding. 0.2% of 360,000 active. Potency, µM (highest dose often 58.2 µM), actives largely listed as inhibitors; note: nearly all actives have a fitted effect of over 45% in size
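AMA1 (3D7) with his tag at 25 nM final met compounds first, then biotinylated RON2 peptide at 25 nM; detection used donor plus acceptor beads, 10 µg/mL apiece, read by AlphaScreen after 30 min at room temperature.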
SARS PLpro yeast – inhibitors of SARS-CoV papain-like protease in yeast; S. cerevisiae expressing SARS-CoV PLpro, growth rescue; Potency, µM (top dose mostly 32.9 µM), actives largely listed as activators; AID 485353; 0.19% of 330,000 active; calls by dose curve; note: nearly all actives have a fitted effect of over 55% in size
AmpC inh no detg – AmpC beta-lactamase inhibition without detergent; P00811; AmpC nitrocefin hydrolysis, absorbance 480 nm, 0.0001% Triton; Potency, µM (highest dose often 57.1 µM), hits mostly inhibitors; 0.52% of 330,000 active; note: nearly all actives have a fitted effect of over 20% in size
Target sequence (P00811 whole entry, looked up): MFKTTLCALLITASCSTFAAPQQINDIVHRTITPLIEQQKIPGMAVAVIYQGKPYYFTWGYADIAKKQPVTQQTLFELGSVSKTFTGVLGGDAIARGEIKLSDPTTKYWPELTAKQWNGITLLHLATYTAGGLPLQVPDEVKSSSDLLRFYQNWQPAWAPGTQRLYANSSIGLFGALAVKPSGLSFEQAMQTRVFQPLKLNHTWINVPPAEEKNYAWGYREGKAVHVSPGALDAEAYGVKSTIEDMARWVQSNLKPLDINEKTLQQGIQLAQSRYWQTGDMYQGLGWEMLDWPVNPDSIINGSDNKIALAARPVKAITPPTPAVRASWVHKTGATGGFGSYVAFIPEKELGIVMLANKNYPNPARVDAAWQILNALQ
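20 mM phosphate pH 7.0 + 0.01% (detergent screen) or 0.0001% Triton X-100; 5.3 nM AmpC reagent; cpd preinc 15 min RT; nitrocefin (800 uM stock) to start; A480 q20 s × 4 min; Activity was normalised to no-enzyme and no-compound control wells.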
AmpC detergent – blocks E. coli AmpC beta-lactamase in detergent assay. P00811. AmpC hydrolysis of nitrocefin, absorbance 480 nm, 0.01% Triton. Potency, µM (doses to about 114 µM), usual class: inhibitors. 0.041% of 370,000 active. AID 485294; note: nearly all actives have a fitted effect of over 25% in size
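20 mM phosphate pH 7.0 + 0.01% (detergent screen) or 0.0001% Triton X-100; 5.3 nM AmpC reagent; cpd preinc 15 min RT; nitrocefin (800 uM stock) to start; A480 q20 s × 4 min; Activity was normalised to no-enzyme and no-compound control wells.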
Shiga toxin inh – blocks Shiga toxin action in Vero cells | inhibition, % at 38.7 µM | 9.2% of 290,000 active | Vero cells, Shiga toxin protein synthesis inhibition reporter; in the data active = inhibition mostly above about 28%, no sharp cut-off; inactive = mostly below about 43%
Each line names hits and unclear results; the compound was inactive in the other large screens. The full list was thinned out, with hits kept by preference. Unless noted, calls come from the whole dose curve; as a rule, active = well fitted curve in the direction sought with a large enough effect; inconclusive = small, poorly fitted or top-dose-only effect, or another doubt; inactive = no such curve, though single readings can be large; an effect the other way counts as inactive or inconclusive.

C=CCn1c(SCC(=O)NCC)nnc1-c1cc2c(s1)CCC(CC)C2 (centres undefined)	CHX counter 42, AmpC detergent inconclusive, Shiga toxin inh 94
Cc1cccc(Oc2ncc(-c3ccc(Cl)cc3)cn2)c1C	none
NS(=O)(=O)c1ccc(Sc2ccccn2)c([N+](=O)[O-])c1	none
O=C(NCc1ccc(Cl)cc1)c1ccc(-c2ccccc2C(F)(F)F)o1	AmpC detergent inconclusive
CN(C)S(=O)(=O)c1cccc(NC(=O)COC(=O)c2ccc([N+](=O)[O-])o2)c1	SARS PLpro yeast inconclusive
CCC(=O)NCc1ccc(-c2nc3ncccc3o2)cc1	CHX counter 16
Cc1nc2sc(C(=O)Nc3ccccc3)c(N)c2c(C)c1[N+](=O)[O-]	CHX counter 50, Shiga toxin inh 91
C/C(=N\NC(=O)COc1ccc(C)cc1C(C)C)c1cc2ccccc2o1	AmpC detergent inconclusive
Fc1ccc(-n2nnc(-c3ccccc3Br)n2)cc1	none
O=C(Cn1cnc2c(OCc3ccccc3)ncnc21)NCCc1c[nH]c2ccccc12	none (no result: CHX counter, AmpC detergent, Shiga toxin inh)
O=C(NCc1ccco1)c1nc(-c2ccc(F)cc2)no1	Shiga toxin inh 41
CCOc1ccc(NC(=O)c2ccc(NC(=O)c3ccc(NC(N)=O)cc3)cc2)cc1	none (no result: CHX counter, AmpC detergent, Shiga toxin inh)
Cc1ccc(N=C2CCCCCN2C)c(C#N)c1	none
COC(=O)c1ccc(C(=O)Nc2ccc(N)cc2N)cc1	AmpC detergent inconclusive
O=C(CCS(=O)(=O)c1ccc(Br)cc1)N1CCN(c2ccccc2)CC1	none
CC(=O)N1C=Cc2c(c(C)c3c([nH]c4ccccc43)c2C)C1	CHX counter 16.7 (no result: AMA1-RON2 inh)
[O-]/C(=C(\C(=S)Nc1cccc2ccccc12)[n+]1ccccc1)c1ccc2c(c1)OCCO2	CHX counter 22.2
CCOc1ccc(N2C(=O)/C(=C/c3ccccn3)SC2=S)cc1	none
CN1C(=O)C(Cl)(Cl)C(=O)c2ccccc21	CHX counter 17.8, AmpC detergent inconclusive
CC(C)(C)NC(=O)NC(=O)COC(=O)c1nc(-c2ccccc2)n(-c2cccc(C(F)(F)F)c2)n1	none
COc1ccc2c(c1)C(=O)CC(c1ccc3c(c1)OCCO3)O2 (centres undefined)	CHX counter 43, Shiga toxin inh 61
O=C(Nc1cc2c(cc1Cl)OCCCO2)c1ccco1	CHX counter 80, Shiga toxin inh 105
CC(=O)c1ccccc1C(=O)N1CCCC(CNC(=O)c2ccccc2Cl)C1 (centres undefined)	CHX counter 27
CCCCc1n[nH]c2c1/C(=N/O)CC(c1ccccc1)C2 (centres undefined)	CHX counter 27
CCC1CCCCN1C(=O)CCc1nnc(Cc2cc(OC)ccc2OC)o1 (centres undefined)	CHX counter 54, Shiga toxin inh 93
CC(=O)Nc1ccc2nc(C3CCCCC3)[nH]c2c1	none
COc1ccc(-c2csc(Nc3ncccc3C)n2)cc1OC	CHX counter 33.8, AmpC detergent inconclusive, Shiga toxin inh 139.1
O=C(c1ccc2c(c1)OCCO2)N1CCN(Cc2ccccc2)CC1	CHX counter 15
O=C(CCc1nnc(-c2ccc3c(c2)OCO3)o1)NC(c1ccccn1)C(F)(F)F (centres undefined)	CHX counter 38, Shiga toxin inh 64
Cn1c(CN2CCCC2)nc2cc(NC(=O)Nc3ccccc3)ccc21	CHX counter 18, AmpC detergent inconclusive
O=C(c1cccc(Cl)c1)N1CCC2CC1c1cc(-c3ccccc3)ccc12 (centres undefined)	none (no result: CHX counter, SARS PLpro yeast, AmpC inh no detg, AmpC detergent, Shiga toxin inh)
Cc1ccc(OCc2cc(C(=O)N(C)CCc3ccccn3)no2)cc1C	CHX counter 83, Shiga toxin inh 109
Nc1c2c(=O)oc(-c3ccccc3)cc2nn1-c1ccccc1	CHX counter 38, Shiga toxin inh 115
COC(=O)c1oc2ccc(Cl)cc2c1N	CHX counter 22, AmpC detergent inconclusive, Shiga toxin inh 99
CCCCCCc1cc2cc(-c3nnc(-c4cc(OC)c(OC)c(OC)c4)o3)c(=O)oc2cc1O	none
CCc1c(O)nc(N2CCN(Cc3ccccc3)CC2)[nH]c1=O	none
CCNC(=O)/C=C/c1ccccc1[N+](=O)[O-]	none
CCCc1cc(C(=O)N2CCC(n3nccc3NC(=O)c3ccc(OC)cc3)CC2)no1	CHX counter 21.1, Shiga toxin inh 21.5

Assay outcomes deposited in PubChem by National Center for Advancing Translational Sciences (NCATS).
